This passage reports max response results from PubChem BioAssay (NCATS).

Values joined by “and” are separate entries in the source; they are usually repeats but may differ in a detail not shown here. Identical values can stand only once. Inconclusive results are not listed. Active and inactive are the calls of the source. Calls follow the shape of the dose curve; as a rule, active = well fitted inhibition curve with a large enough effect; inconclusive = small, poorly fitted or top-dose-only effect; inactive = flat fitted curve, though single readings scatter.
% is scaled to controls: 0 for no effect and ±100 for the full control effect.

The experiment relates to KB-3-1. In words: Cytotoxic Profiling of Annotated Libraries Using Quantitative High-Throughput Screening (AID 1296008). Also: nearly all actives have a fitted effect of over 60% in size. The conditions noted are these: Five cell lines viability, CellTiter-Glo ATP luminescence, 48-72 h; max response: stronger effect = lower value. The procedure, abridged:
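Cells exposed to compounds for 48 or 72 hr at 37 degrees Celsius. Viability read as ATP-coupled luminescence with CellTiter-Glo after 10 min at room temperature.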
For the compound `C[C@@H](CO)NC(=O)[C@@H]1C=C2c3cccc4[nH]cc(c34)C[C@H]2N(C)C1`, the max response was 1.7% (inactive).

Consider `O=C1C=C2C=C[C@@H]3C[C@@]2(O1)[C@H]1CCCCN31`, for which the max response is -12.4% (inactive).

As to `Cc1ccccc1-n1c(CF)nc2ccc(N)cc2c1=O`, the max response was -0.0685% (inactive).

In the case of `CCC/C=C/C=C/C(=O)O[C@H]1/C(=C/C(=O)OC)C[C@H]2C[C@H]([C@@H](C)O)OC(=O)C[C@H](O)C[C@@H]3C[C@H](OC(C)=O)C(C)(C)[C@](O)(C[C@@H]4C/C(=C/C(=O)OC)C[C@H](/C=C/C(C)(C)[C@]1(O)O2)O4)O3`, the max response is 0.184% (inactive).

On to `CN[C@H]1C[C@@H](N)[C@H](O)[C@@H](O[C@@H]2O[C@H](CO)[C@H](O)[C@@H]3OC4(O[C@H]23)O[C@H](C(N)CO)[C@H](O)[C@H](O)[C@H]4O)[C@@H]1O` (some centres not stated), for which the max response is -7% (inactive) and 5.21% (inactive).

Turning to `[2H]C([2H])([2H])[C@H](N)Cc1ccccc1`, the max response is 2.04% (inactive).

Turning to `CCCCCCC(=O)O[C@H]1CC[C@H]2[C@@H]3CC[C@H]4CC(=O)C=C(C)[C@]4(C)[C@H]3CC[C@]12C`, the max response was -2.21% (inactive).

Consider `C[C@]12C[C@H]3S[C@H]3C[C@@H]1CC[C@@H]1[C@@H]2CC[C@]2(C)[C@@H](O)CC[C@@H]12`, for which the max response is 5.47% (inactive).

For `COC(=O)[C@@H]1[C@H]2CC[C@@H](C[C@H]1OC(=O)c1ccccc1)N2C`, the max response is 0.336% (inactive).

On to `CC1(C)[C@H](C=C(Cl)Cl)[C@H]1C(=O)OCc1c(F)c(F)cc(F)c1F`, for which the max response was -0.195% (inactive).

Regarding `CN1[C@H]2CC[C@@H]1[C@@H](C(=O)O)[C@@H](OC(=O)c1ccccc1)C2`, the max response is 17.1% (inactive) and -20.4% (inactive).

For `CC(C)(O)[C@@H]1[C@H]2OC(=O)[C@@H]1[C@]1(O)C[C@H]3O[C@]34C(=O)O[C@H]2[C@]14C`, the max response was 0.436% (inactive) and -3.57% (inactive).

`O=C1C[C@@H]2OCC=C3CN4CC[C@]56c7ccccc7N1[C@H]5[C@H]2[C@H]3C[C@H]46` (tested in a mixture with another compound): the max response is 0.545% (inactive) and 11.6% (inactive).

`Cc1cc(C)cc(C(=O)OC2C[C@H]3CC[C@@H](C2)N3C)c1` (some centres not stated): the max response is -7.52% (inactive).

As to `C[C@]12CC[C@H]3[C@@H](CCC4=C(Cl)C(=O)CC[C@@]43C)[C@@H]1CC[C@@H]2O`, the max response is 3.69% (inactive).

Turning to `CCN(CC)C(=O)N[C@H]1C[C@@H]2c3cccc4[nH]cc(c34)C[C@H]2N(C)C1`, the max response was -7.12% (inactive).

For the compound `C[C@@H]([C@H](O)c1ccccc1)N(C)C`, the max response is 3.96% (inactive).

With `CCCCC[C@@H](O)C1C(=O)OC(C)[C@H](O)/C=C/C=C/C=C/C=C/C=C(\C)C(O)C(O)C(O)C[C@H](O)C[C@H](O)C[C@H](O)C[C@H](O)C[C@@H]1O` (some centres not stated), the max response was -4.4% (inactive) and -1.2% (inactive).

For the compound `Cc1ccccc1-n1c(C)nc2ccccc2c1=O`, the max response is -2.74% (inactive) and -4.4% (inactive).

Turning to `C[N+]1(C)[C@@H]2CC[C@H]1CC(OC(=O)c1c[nH]c3ccccc13)C2` (some centres not stated), the max response was -6.15% (inactive).

For the compound `CCN(CC)CCO[C@H]1CC[C@@]2(C)C(=CC[C@@H]3[C@@H]2CC[C@]2(C)C(=O)CC[C@@H]32)C1`, the max response was -11.5% (inactive).

As to `O=C1OC2(c3cc(Br)c(O)cc3Oc3c2cc(Br)c(O)[c]3[Hg])c2ccccc21` (configuration not stated), the max response was 6.88% (inactive).

Take `COc1ccc(OC)c([C@@H](O)[C@H](C)N)c1`: the max response is -0.699% (inactive).

Take `CC(C)CCC(=O)O[C@H]1CC[C@H]2[C@@H]3CCC4=CC(=O)CC[C@]4(C)[C@H]3CC[C@]12C`: the max response was 19.3% (inactive).

Take `C[C@]12CCC(=O)C=C1C=C[C@@H]1[C@@H]2CC[C@@]2(C)[C@H]1CC[C@@]2(O)CCC(=O)O`: the max response was 17.7% (inactive).

As for `CC(=O)O[C@H]1CC[C@@]2(C)C(=CC[C@@H]3[C@@H]2CC[C@]2(C)C(=O)CC[C@@H]32)C1`, the max response was -3.08% (inactive).

Regarding `C[C@@H]1[C@@H]2Cc3ccc(O)cc3[C@@]1(C)CCN2CC1CC1`, the max response is -3.25% (inactive).
